A selection: hits, their analogues and other compounds. The true share with any hit is near 1.1%.
Vaccinia Venus = vaccinia inhibition (Venus reporter); Vaccinia virus Venus reporter expression, fluorescence; Potency, µM (series often up to 36.5 µM), for the others: top-dose activity change, negative = inhibition, hits mostly inhibitors; 0.46% of 330,000 active; AID 720580; calls by dose curve; tested in A549 cells; also: nearly all actives have a fitted effect of over 30% in size
AmpC detergent = AmpC beta-lactamase inhibition with detergent present. AmpC hydrolysis of nitrocefin, absorbance 480 nm, 0.01% Triton. 0.041% of 370,000 active. Potency, µM (titrated, usually from 114 µM), without a hit: at the top dose activity change, negative = inhibition, actives largely listed as inhibitors. AID 485294;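 also: 0% = no-compound wells and -100% = no-enzyme wells; nearly all actives have a fitted effect of over 25% in size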
Target sequence (P00811 whole entry, looked up): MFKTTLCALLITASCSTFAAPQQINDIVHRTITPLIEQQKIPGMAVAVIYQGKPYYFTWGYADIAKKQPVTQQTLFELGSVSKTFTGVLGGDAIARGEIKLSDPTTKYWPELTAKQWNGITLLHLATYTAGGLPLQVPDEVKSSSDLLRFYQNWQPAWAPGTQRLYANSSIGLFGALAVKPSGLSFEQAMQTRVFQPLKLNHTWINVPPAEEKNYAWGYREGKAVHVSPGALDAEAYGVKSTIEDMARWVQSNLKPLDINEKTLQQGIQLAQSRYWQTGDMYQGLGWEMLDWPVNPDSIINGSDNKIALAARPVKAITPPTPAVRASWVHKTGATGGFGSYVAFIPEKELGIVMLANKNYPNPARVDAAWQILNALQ
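20 mM phosphate pH 7.0 + 0.01% (detergent screen) or 0.0001% Triton X-100; 5.3 nM AmpC reagent; cpd preinc 15 min RT; nitrocefin (800 uM stock) to start; A480 q20 s × 4 min; Activity was normalised to no-enzyme and no-compound control wells.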
Vaccinia mCherry = vaccinia inhibition (mCherry reporter); Vaccinia virus mCherry reporter infection, fluorescence; Potency, µM (top dose mostly 36.5 µM), inactives show at the highest dose activity change, negative = inhibition, hits mostly inhibitors; 0.63% of 310,000 active; AID 720579; calls by dose curve; tested in A549 cells; also: nearly all actives have a fitted effect of over 35% in size
AmpC inh no detg = inhibitors of E. coli AmpC beta-lactamase without detergent; Potency, µM (titrated, usually from 57.1 µM), for inactives: at the highest dose activity change, negative = inhibition, usual class: inhibitors; 0.52% of 330,000 active; AmpC nitrocefin hydrolysis, absorbance 480 nm, 0.0001% Triton;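 also: plate controls were no compound for no effect and no enzyme for full effect; nearly all actives have a fitted effect of over 20% in size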
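20 mM phosphate pH 7.0 + 0.01% (detergent screen) or 0.0001% Triton X-100; 5.3 nM AmpC reagent; cpd preinc 15 min RT; nitrocefin (800 uM stock) to start; A480 q20 s × 4 min; Activity was normalised to no-enzyme and no-compound control wells.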
* marks the source's active call; other numbers are inactive results; i = inactive; u = inconclusive; x = no result shown; [ ] = another dose, or the depositor's remark. Unless noted, calls follow the shape of the dose curve; as a rule, active = well fitted curve in the direction sought with a large enough effect; inconclusive = small, poorly fitted or top-dose-only effect, or another doubt; inactive = no such curve, though single readings can be large; an effect the other way counts as inactive or inconclusive. Unless noted, % is scaled to controls: 0 for no effect and ±100 for the full control effect; potency is read from the fitted curve at half-maximal effect.

SMILES | Vaccinia Venus | AmpC detergent | Vaccinia mCherry | AmpC inh no detg
Cc1cccc(/C=C/C(=O)c2cc(Br)ccc(=O)c2O)c1 | -3% | -8% | x | 32µM*
CC(=O)[C@@]1(O)CC[C@H]2[C@@H]3C=C(Cl)C4=CC(=O)[C@@H]5C[C@@H]5[C@]4(C)[C@H]3CC[C@@]21C | -7% | x | -12% | x
Oc1ccc(CNc2ccccc2F)c2cccnc12 | 10µM* | u | 10µM* | -21%
O=S(=O)(NCc1cn2ccsc2n1)c1ccc(Oc2ccccc2)cc1 | u | 0% | x | 4µM*
O=C(NCc1nnc2n1CCN(C(=O)/C=C/c1ccccc1)CC2)c1cccc(F)c1 | -4% | x | -12% | x
Cc1cc(C(=O)N(Cc2cc3cc4c(cc3nc2N2CCOCC2)CCC4)CC2CCCO2)c(=O)[nH]c1C (stereo not drawn) | -19% | x | -6% | x
COC(=O)c1cc(CNC(=O)c2ccc3ccccc3n2)cc(NC(=O)c2cccc(OC)c2)c1 | 7% | x | -8% | x
CCc1cc(C(=O)N2CCOc3ccc(CN4CCN(Cc5ccccn5)CC4)cc3C2)no1 | 5% | x | -12% | x
Cc1ccc(C)c(NS(=O)(=O)c2ccc3oc(=O)ccc3c2)c1 | x | 5% | x | -2%
CCCC(=O)NC(c1ccco1)c1cc(Cl)c2cccnc2c1O (stereo not drawn) | u | 7% | u | -13%
COc1ccccc1NC(=O)CSc1ccc(-c2ccccn2)nn1 | u | -10% | 14µM* | -36%
Fc1ccc(N2CCN(Cc3ccc4c(c3)CN(Cc3cccn3-c3cccnc3)CCO4)CC2)cc1 | -4% | x | -5% | x
NC1C(N)C(N)C1N (stereo not drawn) | -12% | x | -6% | x
Cc1ccc2nc(SCC(=O)N3CCOc4ccc(CN5C[C@@H](C)O[C@@H](C)C5)cc4C3)[nH]c2c1 | -3% | x | -13% | x
CC1=C(c2ccc(Cl)cc2)S(=O)(=O)NC1=NCCCN1CCN(c2cc(C)ccc2C)CC1 | 11µM* | 17% | 10µM* | x
C=Nc1ccc(/C=C/c2ccnc3ccccc23)cc1 | -26% | x | -23% | x
O=C(c1ccccc1F)N(Cc1cc2cc3c(cc2nc1N1CCOCC1)CCC3)CC1CCCO1 (stereo not drawn) | -7% | x | -15% | x
COc1ccc(NC(=O)C2CC23CCN(Cc2cccc4ncccc24)CC3)cc1Cl (stereo not drawn) | -14% | x | -18% | x
CCCCCCCSc1cc(OC)c(CCN(C)C)cc1OC | 10µM* | 4% | u | 235%
C=C1C(=O)[C@]23C[C@H]1CC[C@H]2[C@]1(C)[C@@H](OC(C)=O)CC[C@@](C)(C(=O)O)[C@H]1C[C@@H]3O | u | x | 5µM* | x
COc1ccc2c(CC(=O)OCC(=O)Nc3ccc(S(N)(=O)=O)cc3)coc2c1 | 1% | -8% | -4% | 10µM*
O=C1NC(=O)N(c2ccc(Cl)cc2)C(=O)/C1=C\c1ccc(Sc2nc3ccccc3[nH]2)o1 | 402% | -8% | 105% | 18µM*
Cc1cc(C)c(-c2c(N)cc(Br)cc2Br)c(N)c1 | -12% | x | 13µM* | x
CCC1CCCCN1C(=O)CSc1nnc(-c2cccc(Cl)c2)o1 (stereo not drawn) | -18% | u | u | 5µM*
CC(C)C[C@H](N)c1nnc(S(=O)(=O)Cc2ccc(F)cc2)o1 | -10% | 1.4µM* | x | 2µM*
SMILES | Vaccinia Venus | AmpC detergent | Vaccinia mCherry | AmpC inh no detg
O=C(c1cc2ccccc2oc1=O)N1CCN(c2ccc(N3CCOCC3)nn2)CC1 | -17% | u | i | 0.14µM*
CCOC(=O)N1CCN(C(=O)CCl)CC1 | 3.2µM* | -4% | 2.2µM* | 7%[2.29 µM]
COC(=O)c1ccccc1NC(=O)C1CCN(S(C)(=O)=O)CC1 | 1% | 0% | -11% | 0.16µM*
COCc1c(C(=O)N2CC3CCC2C3)cnn1-c1nccc(-c2ccccc2OC)n1 (stereo not drawn) | -9% | x | -20% | x
CC(C)Cc1nc2cc(NS(=O)(=O)N(C)C)cc(C(=O)N3CCSCC3)c2n1C | 1% | x | -1% | x
O=C(CCCCCNC(=S)Nc1ccc(Cl)cc1)C[N+](=O)[O-] | 3% | 0% | -15% | 20µM*
O=C(NCC1CCCCC1)c1cc2ccccc2cc1O | -24% | 2% | u | 14µM*
COC(=O)[C@H](C)NS(=O)(=O)C1CC1 | -14% | x | i | x
O=C(O)c1ccc(S(=O)(=O)/N=C2\C=C(Nc3ccccc3F)C(=O)c3ccccc32)cc1 | u | 3% | u | -21%
O=C(Nc1nc(-c2ccccn2)cs1)c1ccc(Cl)s1 | u | -6% | 3.2µM* | -13%
Nc1nc[nH]c(=O)c1N | -13% | x | 17% | x
COc1ccc(-c2cnc3c(NC=O)cc(-c4cccc(NS(C)(=O)=O)c4)cn23)cc1OC | 8.9µM* | x | 6.3µM* | x
Nc1ccc(Br)cc1Br | -10% | 3% | i | -12%
COCc1ccc(CN2CCOc3c(cc(-c4ccc(SC)cc4)cc3OC)C2)o1 | 1% | x | -8% | x
CCC1CN(CC(=O)NCc2cc(C)n(C)n2)Cc2cc(OC)ccc2O1 (stereo not drawn) | -3% | x | -11% | x
COc1ccc(OCC(=O)Nc2nc3c(s2)CCCC3)cc1 | x | 5% | x | -30%
O=C(O)/C(=C\c1cccc(F)c1)c1ccc(S(=O)(=O)N2CCCC2)s1 | -6% | 1% | -12% | -14%
CCOC(=O)C1CCN(C(c2cccs2)c2sc3nc(C)nn3c2O)CC1 (stereo not drawn) | 1% | u | i | 22%
CCCCC(=O)NC(c1ccc(N(CC)CC)cc1)c1ccc2cccnc2c1O (stereo not drawn) | u | 7% | u | -46%
COc1ccc(-c2cnc3c(NC=O)cc(-c4ccoc4)cn23)cc1OC | -21% | x | -20% | x
Cc1cc2ncn(/N=C/c3ccc([N+](=O)[O-])o3)c2cc1C | 16µM* | -1% | 28µM* | -6%
O=C(CSc1nnc(-c2ccc(F)cc2)o1)N1CCN(C(=O)c2ccco2)CC1 | -13% | -4% | i | -12%
COc1ccc2c(c1)CCc1cnc(-n3ncc(C(=O)NCc4cc(C)no4)c3C3CC3)nc1-2 | -18% | x | u | x
Cc1c(C(=O)N2CCOc3ccc(Cl)cc3C2)sc2ncnc(NCCc3ccccn3)c12 | -4% | x | i | x
N#CN=c1snc(-c2ccccc2Cl)n1-c1ccccc1Cl | u | x | 11µM* | x
CC(=NNC(=S)Nc1cccc(C)c1)c1ccccn1 | u | x | 2µM* | x
C1=Cc2ccccc2/C1=C/c1ccc2c(c1)OCO2 | -5% | x | -14% | x
COc1ccc(C=O)cc1COc1ccc([N+](=O)[O-])c(C)c1 | -7% | 4% | -3% | -30%

High-throughput results from PubChem BioAssay.
